Assay outcomes deposited in PubChem BioAssay by National Center for Advancing Translational Sciences (NCATS).
POLI inh = DNA polymerase iota (human) inhibition; Q9UNA4; Pol iota fluorescent replication assay, 10 min; Potency, µM (highest dose often 115 µM), usual class: inhibitors; 390,000 compounds, 1% hits; AID 588590
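Pol iota at 10 nM preincubated 15 min with compounds at room temperature; reaction started with fluorescent substrate, 50 nM final. Fluorescence read kinetically at 0 and 10 min; buffer-only wells as negative control.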
Pol kappa inh = blocks human DNA polymerase kappa activity; Q9UBT6; purified Pol kappa, fluorescent DNA synthesis assay, 10 min; Potency, µM (titrated, usually from 107 µM), most hits filed as inhibitors; 400,000 compounds, 0.53% hits
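50 nM final substrate added after 15 min RT preincubation of 10 nM Pol kappa with compound; fluorescence read at 0 and 10 min.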
POLH inh = inhibitors of human DNA polymerase eta | recombinant Pol eta, fluorescent DNA replication assay | Potency, µM (series often up to 114 µM), actives largely listed as inhibitors | 390,000 compounds, 1.2% hits
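Fluorescent replication assay: 50 nM final substrate added after a 15 min room-temperature compound preincubation with 10 nM enzyme. Signal taken at 0 min and again at 10 min.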
Pol beta inh = blocks human DNA polymerase beta activity; Pol beta primer extension/strand displacement, fluorescence kinetic; Potency, µM (doses to about 114 µM), usual class: inhibitors; 340,000 compounds, 1.3% hits
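Homogeneous kinetic assay of primer extension and strand displacement by 10 nM Pol beta, preincubated 15 min at room temperature with compound before 50 nM substrate (final) was added. Read at 0 and 10 min; four-parameter Hill fit.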
PI5P4K alpha inh = PI5P4K alpha (human) kinase inhibition; PI5P4Kalpha enzyme, ADP-Glo luminescence, 60 min; hits give low values; max response, %; 330,000 compounds, 1.2% hits; AID 652105; active means max response of -50% or lower; inconclusive means between -30% and -50%; inactive means -30% or higher; further: value at the top dose of about 77 µM
Target sequence (P48426 whole entry, looked up): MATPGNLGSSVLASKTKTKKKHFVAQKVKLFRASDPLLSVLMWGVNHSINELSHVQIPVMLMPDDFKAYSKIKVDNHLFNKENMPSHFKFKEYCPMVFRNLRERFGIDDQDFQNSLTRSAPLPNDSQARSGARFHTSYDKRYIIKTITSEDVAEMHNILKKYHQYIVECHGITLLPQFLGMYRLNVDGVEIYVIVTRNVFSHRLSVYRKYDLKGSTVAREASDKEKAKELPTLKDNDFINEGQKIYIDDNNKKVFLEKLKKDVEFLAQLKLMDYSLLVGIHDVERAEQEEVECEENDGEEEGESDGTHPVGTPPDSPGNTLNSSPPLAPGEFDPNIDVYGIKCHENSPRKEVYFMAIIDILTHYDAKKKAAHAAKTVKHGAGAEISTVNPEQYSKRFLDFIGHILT
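Human PI5P4Kalpha with substrate in 0.038 M HEPES pH 7.4, 0.28 mM EGTA, 0.1% CHAPS, 5% DMSO; reaction started with 5 microM ATP (final), 60 min at room temperature. ADP formed read by ADP-Glo luminescence.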
WRN inhibitor = blocks human WRN helicase. Potency, µM (titrated, usually from 114 µM), most hits filed as inhibitors. WRN helicase unwinding, fluorescent forked duplex, kinetic. 360,000 compounds, 0.46% hits. Q14191; further: nearly all actives have a fitted effect of over 55% in size
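Kinetic red-fluorescence monitoring (525/598 nm) tracks WRN helicase activity after 100 nM fluorophore-quencher forked duplex and 2 mM ATP are added to 20 nM enzyme pretreated 15 min at room temperature with compound.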
Of the large screens only hits and unclear results are named; the others gave an inactive call. Shown are actives, neighbours in structure and some others; about 2.8% of the full set was active somewhere. Unless noted, the call rests on the fitted dose curve; in most records, active means well fitted curve in the direction sought with a large enough effect; inconclusive means small, poorly fitted or top-dose-only effect, or another doubt; inactive means no such curve, though single readings can be large; an effect the other way counts as inactive or inconclusive.

Nc1nc(N)c(N=Nc2ccc(S(N)(=O)=O)cc2)c(=O)[nH]1	Pol beta inh inconclusive, PI5P4K alpha inh -62
COc1cc(CCC(=O)OCC(=O)Nc2ncc(Cl)cc2Cl)cc(OC)c1OC	POLI inh inconclusive, POLH inh 11µM, Pol beta inh 79µM, PI5P4K alpha inh inconclusive
CCCOC(=O)c1cc(-c2ccc(C=O)o2)ccc1Cl	none
CCOc1ccc(NC(=O)c2cc3c(n(-c4ccc(OC)cc4)c2=O)CC(C)(C)CC3=O)cc1	none (no result: PI5P4K alpha inh, WRN inhibitor)
O=c1ccc2ccc(O[C@@H]3O[C@H](CO)[C@@H](O)[C@H](O)[C@H]3O)c(O)c2o1	none (no result: Pol beta inh)
Cc1cnc(C(=O)OCC(=O)Nc2ncc(Cl)cc2Cl)cn1	POLI inh inconclusive, POLH inh 50.1µM (no result: Pol beta inh)
COc1cc(OC)c(NC(=O)c2c(C)nn(-c3ccc(C)cc3)c2-n2cccc2)cc1Cl	none (no result: PI5P4K alpha inh, WRN inhibitor)
CCCCc1ccc(-n2nc3cc(Cl)c(NC(=O)c4ccc(OC)cc4)cc3n2)cc1	none (no result: PI5P4K alpha inh, WRN inhibitor)
CN1CSC2=C(C#N)C(c3cccc(OCc4ccccc4)c3)CC(=O)N2C1 (stereo not drawn)	PI5P4K alpha inh inconclusive
COc1ccc(COc2ccsc2C(=O)Nc2ccc(Cl)c(Cl)c2)cc1	POLH inh inconclusive, Pol beta inh 35µM (no result: PI5P4K alpha inh)
COc1ccc(NC(=O)CN(c2ccc(C)cc2)S(=O)(=O)c2cccs2)cc1	none (no result: PI5P4K alpha inh, WRN inhibitor)
Cc1ccc(CSCC(=O)N/N=C/c2ccc(OCC(=O)Nc3ccc(C)cc3)cc2)cc1	POLI inh inconclusive, POLH inh inconclusive, Pol beta inh 10µM, WRN inhibitor inconclusive
S=c1[nH]nc(COc2ccccc2)n1/N=C/C=C/c1ccco1	POLI inh inconclusive, Pol kappa inh inconclusive, POLH inh 28µM, Pol beta inh 20µM, PI5P4K alpha inh -52
COc1cc(C2NC(=S)NC(c3ccccc3)=C2C(C)=O)cc(Cl)c1OCC(=O)O (stereo not drawn)	none (no result: PI5P4K alpha inh)
COc1ccc(C(=O)Nc2cccc(NC(=O)c3ccc(OC)c(OC)c3)n2)cc1OC	POLI inh inconclusive, Pol beta inh 22.4µM
COC(=O)CCC/C=C1/SCC(NC(=O)c2ccccc2)C1O (stereo not drawn)	POLI inh inconclusive, Pol kappa inh inconclusive, POLH inh inconclusive (no result: PI5P4K alpha inh)
CCCNC(=O)C1CCC(Cn2c(=O)c3sccc3n(Cc3cccc(OC)c3)c2=O)CC1 (stereo not drawn)	none (no result: PI5P4K alpha inh, WRN inhibitor)
Brc1cc2c(cc1C1Nc3ccccc3C3C=CCC31)OCO2 (stereo not drawn)	POLH inh inconclusive, Pol beta inh inconclusive
Cc1sc2ncnc(SCc3ccc(C(=O)O)cc3)c2c1C	POLH inh inconclusive
Cc1ccc(C(=O)Sc2cccccc2=O)cc1	POLI inh inconclusive, Pol beta inh 40µM
COc1ccc(S(=O)(=O)Nc2ccc(F)c(F)c2)cc1Cl	none (no result: PI5P4K alpha inh)
N#Cc1ccc(CSc2nnc(Cc3cccs3)n2Cc2ccco2)cc1	POLI inh 17.8µM, Pol kappa inh inconclusive, POLH inh 22.4µM, Pol beta inh 14.1µM, PI5P4K alpha inh inconclusive
CN(C)c1ccc(/C=C/c2cc[n+](C)cc2)cc1	WRN inhibitor 79µM
CCOc1cc(/C=C2\SC(=S)N(Nc3ccccc3)C2=O)ccc1O	POLI inh inconclusive, Pol kappa inh inconclusive, POLH inh inconclusive, Pol beta inh 12.6µM, WRN inhibitor 17.8µM
CCOc1cc(N2CCOCC2)c(OCC)cc1NS(=O)(=O)c1ccc(Cl)s1	POLI inh 28.2µM
Cc1ccc(C(=O)C2C(=O)c3ccccc3C2=O)cc1	none (no result: PI5P4K alpha inh)
O=C(N/N=C/c1ccc(OC(=O)c2ccccc2)cc1)c1cccnc1	POLI inh inconclusive, POLH inh inconclusive, Pol beta inh 50µM, WRN inhibitor 56µM
CC12C(=O)N(c3cccc4cccnc34)C(=O)C1C1C=CC2C1 (stereo not drawn)	none
COc1ccc(CCNC(=O)COC(=O)CNS(=O)(=O)c2ccc(SC)c([N+](=O)[O-])c2)cc1	none (no result: Pol beta inh)
S=c1[nH]nc(-c2cc(-c3ccccc3)n[nH]2)n1/N=C/c1ccc(Cl)cc1	POLI inh 16µM, POLH inh inconclusive, Pol beta inh 40µM
O=C(C=P(c1ccccc1)(c1ccccc1)c1ccccc1)c1ccccc1-c1ccccc1C(=O)C=P(c1ccccc1)(c1ccccc1)c1ccccc1	POLH inh inconclusive, PI5P4K alpha inh -64.7, WRN inhibitor inconclusive (no result: Pol beta inh)
Nc1c(N2CCOCC2)cc(Cl)c2nonc12	POLI inh 3.5µM (no result: PI5P4K alpha inh)
Cc1cc(Oc2ccc(Cl)cc2Cl)nc(C#N)n1	none (no result: POLH inh, Pol beta inh, PI5P4K alpha inh, WRN inhibitor)
CC1=[N+](C)c2c(ccc3cccnc23)C1(C)C	Pol beta inh 25µM, WRN inhibitor 56µM
